Reference: paper PMC4336329 (PLoS ONE, 2015)
About 14,000 (4.5%) of roughly 310,000 compounds showed an effect of 50% or more. Effects have a minus sign here. The list comes from a sample in which strong results are over-represented; it also holds similar structures and randomly drawn compounds.
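Also: peak tail current of the secondary pulse compared with the same well before compound.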

The compounds below were run against human ether-à-go-go-related gene (hERG) potassium channel (human, UniProt Q12809) (assay: primary screen, population patch clamp on CHO cells stably expressing hERG; higher = less effect of the substance).
human ether-à-go-go-related gene (hERG) potassium channel, sequence (Q12809 whole entry, looked up): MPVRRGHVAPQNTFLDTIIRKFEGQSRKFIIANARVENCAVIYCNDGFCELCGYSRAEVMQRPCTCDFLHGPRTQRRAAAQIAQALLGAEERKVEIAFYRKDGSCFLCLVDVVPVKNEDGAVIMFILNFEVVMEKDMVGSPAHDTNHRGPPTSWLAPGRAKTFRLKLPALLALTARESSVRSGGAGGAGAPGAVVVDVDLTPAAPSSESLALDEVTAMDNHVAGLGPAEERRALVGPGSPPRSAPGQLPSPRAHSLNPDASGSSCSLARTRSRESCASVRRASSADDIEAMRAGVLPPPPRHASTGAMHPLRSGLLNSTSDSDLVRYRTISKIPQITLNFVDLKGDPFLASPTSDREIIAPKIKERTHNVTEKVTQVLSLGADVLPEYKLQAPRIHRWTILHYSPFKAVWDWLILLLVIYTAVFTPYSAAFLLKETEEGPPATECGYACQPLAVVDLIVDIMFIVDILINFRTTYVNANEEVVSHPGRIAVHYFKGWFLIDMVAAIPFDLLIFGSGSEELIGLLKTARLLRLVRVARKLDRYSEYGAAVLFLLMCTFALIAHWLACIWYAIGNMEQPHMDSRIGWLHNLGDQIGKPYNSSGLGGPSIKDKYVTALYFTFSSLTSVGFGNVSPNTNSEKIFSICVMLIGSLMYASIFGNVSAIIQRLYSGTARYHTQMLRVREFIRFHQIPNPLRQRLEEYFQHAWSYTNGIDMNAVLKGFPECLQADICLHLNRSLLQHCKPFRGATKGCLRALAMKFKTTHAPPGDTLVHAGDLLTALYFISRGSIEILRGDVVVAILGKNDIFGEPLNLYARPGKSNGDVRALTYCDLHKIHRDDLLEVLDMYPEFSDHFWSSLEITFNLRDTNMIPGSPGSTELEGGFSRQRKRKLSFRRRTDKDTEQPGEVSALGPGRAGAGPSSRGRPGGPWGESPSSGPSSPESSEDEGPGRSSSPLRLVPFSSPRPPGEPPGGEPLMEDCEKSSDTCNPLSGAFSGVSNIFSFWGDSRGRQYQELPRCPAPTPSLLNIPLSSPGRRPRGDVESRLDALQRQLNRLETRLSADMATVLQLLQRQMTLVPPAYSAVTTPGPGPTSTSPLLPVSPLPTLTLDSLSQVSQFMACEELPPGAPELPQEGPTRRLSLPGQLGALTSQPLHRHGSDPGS
With `C/C=C\C=C\C(=O)N1CC2(CC(c3cccc(NC(=O)CC(c4ccccc4)c4ccccc4)c3)=NO2)C[C@H]1C(N)=O` (stereo partly drawn) the “hERG current change (%, negative = inhibition) at 10uM” value was 0.883%.
For `COc1cccc(C(=O)Nc2ccccc2F)c1`, the “hERG current change (%, negative = inhibition) at 10uM” value was 8.37%.
For `CCCCN1CCN=C1Nc1ccccc1`, the “hERG current change (%, negative = inhibition) at 10uM” value was 15.2%.
With `COc1ccc(NC(=S)NCc2cccnc2)cc1OC` the “hERG current change (%, negative = inhibition) at 10uM” value was 5.8%.
With `CCc1ccccc1NC(=O)COc1cccc(-n2cnnn2)c1` the “hERG current change (%, negative = inhibition) at 10uM” value was -8.5%.
For `CC1CCCCN1C(=O)c1cccc(NC2=C(Cl)C(=O)N(Cc3ccccc3)C2=O)c1` (stereo not drawn), the “hERG current change (%, negative = inhibition) at 10uM” value was -15.8%.
`CC(C)n1nc(C(=O)NNC(=O)c2ccc(OC(F)F)cc2)c2ccccc2c1=O` was tested, and the “hERG current change (%, negative = inhibition) at 10uM” value was -76.3%.
`O=C(CN1CCN(C(=O)C2CCCO2)CC1)Nc1ccc(F)cc1` (stereo not drawn) was tested, and the “hERG current change (%, negative = inhibition) at 10uM” value was -66.1%.
In the case of `Cc1nc2ccc(S(=O)(=O)NCC(=O)NCCc3ccc(Cl)cc3)cc2s1`, the “hERG current change (%, negative = inhibition) at 10uM” value is reported as 28.3%.
`O=C(Nc1ncc(Cc2ccccc2)s1)C1=NCCN1` was tested, and the “hERG current change (%, negative = inhibition) at 10uM” value was 6.81%.
For `N#Cc1cccc(NC(=O)COC(=O)CCc2ccc(S(=O)(=O)N3CCOCC3)cc2)c1`, the “hERG current change (%, negative = inhibition) at 10uM” value was -60.1%.
For `CCCOc1ccc(C(=O)OCCN(CC)CC)cc1N.Cl`, the “hERG current change (%, negative = inhibition) at 10uM” value was -51.9%.
For `CCCc1cc(=O)oc2cc(OCC(=O)NCCCn3ccnc3)c(Cl)cc12`, the “hERG current change (%, negative = inhibition) at 10uM” value was -72.3%.
For `CCC1CCCCN1CCCNC(=O)c1ccc2nc(N3CCC(C)CC3)sc2c1` (stereo not drawn), the “hERG current change (%, negative = inhibition) at 10uM” value was -64.5%.
In the case of `COc1ccc(OC)c(N(CC(=O)N2CCCCC2)S(=O)(=O)c2ccc(OC)c(OC)c2)c1`, the “hERG current change (%, negative = inhibition) at 10uM” value is reported as 10.6%.
With `COc1ccc(CCn2c(=N)c(S(=O)(=O)c3ccc(Cl)cc3)cc3c(=O)n4ccccc4nc32)cc1` the “hERG current change (%, negative = inhibition) at 10uM” value was 20.5%.
With `Cc1csc2ncc(C(=O)N3CCc4ccccc43)c(=O)n12` the “hERG current change (%, negative = inhibition) at 10uM” value was 15.1%.
In the case of `Cc1ccccc1OCCCN1CCCC1`, the “hERG current change (%, negative = inhibition) at 10uM” value is reported as -14.4%.
In the case of `COc1ccc(-c2nc(C#N)c(NCC3CCCO3)o2)cc1OC` (stereo not drawn), the “hERG current change (%, negative = inhibition) at 10uM” value is reported as 6.28%.
With `CCOC(=O)C1(Cc2ccccc2)CCCN(Cc2cccc(C(C)=O)c2)C1` (stereo not drawn) the “hERG current change (%, negative = inhibition) at 10uM” value was -2.24%.
In the case of `CC1Cc2ccccc2N1C(=O)COC(=O)Cc1ccc(F)cc1` (stereo not drawn), the “hERG current change (%, negative = inhibition) at 10uM” value is reported as -13.9%.
In the case of `COc1ccc(C(=O)Nc2ncc(C)s2)cc1S(=O)(=O)N1CCCC1`, the “hERG current change (%, negative = inhibition) at 10uM” value is reported as 17.5%.
`CCn1cnc2cc(NCc3ccc(C)cc3)ccc21` was tested, and the “hERG current change (%, negative = inhibition) at 10uM” value was -40.4%.
In the case of `Cc1c(C(=O)N2CCOCC2)sc2nc(-c3ccccc3)cn12`, the “hERG current change (%, negative = inhibition) at 10uM” value is reported as -11.2%.
With `CSc1ccccc1NC(=O)COc1ccc(Cl)cc1Cl` the “hERG current change (%, negative = inhibition) at 10uM” value was -0.82%.
`CCN(CC)c1ccc(NC(=O)CN(C)Cc2cccs2)cc1` was tested, and the “hERG current change (%, negative = inhibition) at 10uM” value was 6.07%.
`CC1Sc2ccc(S(=O)(=O)N3CCC(C(=O)N(C)Cc4ccco4)CC3)cc2NC1=O` (stereo not drawn) was tested, and the “hERG current change (%, negative = inhibition) at 10uM” value was -24.7%.
In the case of `CC1Oc2ccccc2N(CC(=O)NCc2ccccc2)C1=O` (stereo not drawn), the “hERG current change (%, negative = inhibition) at 10uM” value is reported as 6.53%.
In the case of `CCOc1ccccc1CN1CCC(N2CCC(C(=O)NC3CC3)CC2)CC1`, the “hERG current change (%, negative = inhibition) at 10uM” value is reported as 1.53%.
In the case of `O=C(COc1ccc(Cl)cc1)Nc1cccc(-c2ccc3nncn3n2)c1`, the “hERG current change (%, negative = inhibition) at 10uM” value is reported as -51.9%.
With `COc1ccc(CCNCC(=O)Nc2ccc(OC(F)F)cc2)cc1` the “hERG current change (%, negative = inhibition) at 10uM” value was -75.8%.
With `Cc1ccc(COc2ccsc2C(=O)NNC(N)=S)cc1` the “hERG current change (%, negative = inhibition) at 10uM” value was 19.9%.
`COCCNC(=S)N1CCC(NC(=O)c2ccco2)CC1` was tested, and the “hERG current change (%, negative = inhibition) at 10uM” value was 15.7%.
In the case of `CCn1c(=N)n(CC(O)COc2ccc(C)cc2)c2ccccc21.Cl` (stereo not drawn), the “hERG current change (%, negative = inhibition) at 10uM” value is reported as -70%.
For `Cl.OC(COc1ccc(OCC(O)CN2CCCCCC2)cc1)CN1CCCCCC1` (stereo not drawn), the “hERG current change (%, negative = inhibition) at 10uM” value was 9.75%.
For `COc1cc(C(=O)Nc2nccs2)cc(OC)c1OC`, the “hERG current change (%, negative = inhibition) at 10uM” value was 3.55%.
`Cc1ccc(C)c(-c2ccc(=O)n(Cc3c(F)cccc3Cl)n2)c1` was tested, and the “hERG current change (%, negative = inhibition) at 10uM” value was 3.88%.
`O=c1c2cn[nH]c2[nH]c(=S)n1-c1ccccc1F` was tested, and the “hERG current change (%, negative = inhibition) at 10uM” value was 24.8%.
For `O=C(c1ccc(F)cc1)C1CCN(C(=O)NCc2ccccc2)CC1`, the “hERG current change (%, negative = inhibition) at 10uM” value was -6.67%.
With `C/C(=N\NC(=O)C1CC1)c1ccc(N2CCOCC2)cc1` the “hERG current change (%, negative = inhibition) at 10uM” value was -0.403%.
In the case of `CC(C)CCNc1nc(N2CCCC2)c2c(c1C#N)CCN(C)C2`, the “hERG current change (%, negative = inhibition) at 10uM” value is reported as -58.5%.
`C=CCn1cc(C(=O)OC)c(=O)c2cc(S(=O)(=O)N3CCCCCC3)ccc21` was tested, and the “hERG current change (%, negative = inhibition) at 10uM” value was -0.223%.
For `CN(C)c1cccc(C(=O)OC(C(=O)Nc2ccc(Cl)cc2C(F)(F)F)c2ccccc2)c1` (stereo not drawn), the “hERG current change (%, negative = inhibition) at 10uM” value was -3.78%.
For `O=C(c1cc(COc2ccc(F)cc2Cl)on1)N1CCN(C2CCCC2)CC1`, the “hERG current change (%, negative = inhibition) at 10uM” value was -61.4%.
In the case of `CCc1ccccc1OC[C@@H](O)CN[C@H]1CCCc2ccccc21.O=C(O)C(=O)O`, the “hERG current change (%, negative = inhibition) at 10uM” value is reported as -24.7%.
For `COc1ccc(OC)c(NC(=S)N2CCN(C/C=C/c3ccccc3)CC2)c1`, the “hERG current change (%, negative = inhibition) at 10uM” value was -33%.
`CS(=O)(=O)O.OC(CCN1CCCCC1)(c1ccccc1)c1ccccc1` was tested, and the “hERG current change (%, negative = inhibition) at 10uM” value was -36.2%.
For `CCOC(=O)c1cc(-c2ccccc2)nn1CC1CC(c2ccc(Cl)cc2)=NO1` (stereo not drawn), the “hERG current change (%, negative = inhibition) at 10uM” value was -16.2%.
`O=C(O)c1ccccc1C(=O)NC1CCN(c2nccc(C(F)(F)F)n2)CC1` was tested, and the “hERG current change (%, negative = inhibition) at 10uM” value was 9.16%.
For `S=c1oc(-c2ccncc2)nn1CCc1ccncc1`, the “hERG current change (%, negative = inhibition) at 10uM” value was 13%.
In the case of `CCOC(=O)c1sc(=S)n(-c2ccccc2Cl)c1C`, the “hERG current change (%, negative = inhibition) at 10uM” value is reported as -13.8%.
In the case of `O=C(c1ccc(-c2ccccc2)c(F)c1)C1CCCN(C(=O)c2cncs2)C1` (stereo not drawn), the “hERG current change (%, negative = inhibition) at 10uM” value is reported as -18.4%.
`CCOc1nc(N2CCCCC2)nc(-n2cc(-c3ccccc3)nn2)n1` was tested, and the “hERG current change (%, negative = inhibition) at 10uM” value was 8.93%.
In the case of `COc1cc(CN2CCN(c3ccccc3F)CC2)cc(OC)c1O`, the “hERG current change (%, negative = inhibition) at 10uM” value is reported as -26.4%.
`O=C(CN1C(=O)CCOc2ccccc21)Nc1ccc(Cl)c(S(=O)(=O)N2CCOCC2)c1` was tested, and the “hERG current change (%, negative = inhibition) at 10uM” value was -7.44%.
`CCN1CCN(c2ccc(NC(=O)C(C)C)cc2Cl)CC1` was tested, and the “hERG current change (%, negative = inhibition) at 10uM” value was -20%.
`O=C(CSc1ccsc1[N+](=O)[O-])N1CCN(c2ccc(Cl)cc2)CC1` was tested, and the “hERG current change (%, negative = inhibition) at 10uM” value was 10%.
